# Source: ChEMBL document CHEMBL3988442, “University of Dundee, Small-Polar-MMV Screening Library” (2021)
# Screen size: about 53,000 compounds; about 900 (1.7%) showed an effect of 50% or more. This is one part of a sample in which strong results are shown more often than they occur.
# Tested on: Mycobacterium tuberculosis
# Experiment: Cornell - Phenotypic assay to identify agents that inhibit growth of Mycobacterium tuberculosis
# Format: functional
# Set-up: scale not given: direction of the effect not stated beside the values
# Settings: 10 mM as filed; unlikely as a test dose
row,SMILES,Percent Effect
1,CCOc1ccccc1C1=CCN(C(=O)C2CCN(C)C(=O)C2)CC1 (centres undefined),-20.28%
2,CC(C)(O)C1CCN(C(=O)Nc2nc(-c3ccccc3)ns2)CC1,105.1%
3,CCN(CC)c1ccc(NS(=O)(=O)c2cncc(F)c2)cn1,62.74%
4,Cc1cccc(CN2CCCCC23CCNC3)n1.O=C(O)C(F)(F)F.O=C(O)C(F)(F)F (centres undefined),9.569%
5,CCCNc1nc(CS(=O)(=O)c2ccccc2)cs1,-0.8742%
6,CC(C)c1noc(CCC(=O)Nc2cc(F)ccc2F)n1,-35.92%
7,O=C(COc1ccc2c(c1)CCC2)N1CCOCC1c1ncon1 (centres undefined),12.9%
8,COC(=O)Cn1nc(-c2ccccc2F)ccc1=O,-14.4%
9,CC(C)c1noc(C2CCN(C(=O)C3CCCO3)CC2)n1 (centres undefined),4.846%
10,Cc1cnn(C2CN(Cc3nc(-c4ccccn4)no3)C2)c1,-25.23%
11,Cc1occc1C(=O)Nc1ccnc(OC2CCOC2)c1 (centres undefined),6.262%
12,CC(C)C(NC(=O)N1CCN(c2ccc(Cl)cc2)CC1)C(=O)NC1CC1 (centres undefined),93.48%
13,COc1ccc(-c2nc(CCNCc3ccncc3)co2)cc1,44.79%
14,CCc1nc(C(=O)N(CC)CC(=O)N(C)C)nn1-c1ccccc1Cl,10.69%
15,Nc1cc(N2CCCC(COc3ccc(F)cc3)C2)nc(N)n1 (centres undefined),-4.088%
16,CCCN(C(=O)c1ccncc1)c1nc2c(s1)CCc1c-2cnn1C,54%
17,COCC1CCN(C(=O)c2cn(Cc3cccc(C(F)(F)F)c3)nn2)C1 (centres undefined),30.37%
18,Cc1cc2nc(C(C)C)cc(N3CCC(O)CC3)n2n1,7.748%
19,Cc1cccc(CN2C(=O)C[C@H]3[C@@H]2CCN3Cc2ccc(F)cc2)n1.O=C(O)C(F)(F)F.O=C(O)C(F)(F)F,15.09%
20,OCc1csc(N2C[C@@H](CN3CCCCCC3)[C@@H](CO)C2)n1,-1.997%
21,O=C(NC1CCCN(c2ccccn2)C1)C1(c2ccccc2F)CC1 (centres undefined),-27.34%
22,Cc1nn(C)c(C)c1CN1CCCC1c1nccc(CN(C)C)n1 (centres undefined),-90.49%

row,SMILES,Percent Effect
1,Cc1cc(C2CCCN(C(=O)c3cccnc3)C2)ccn1 (centres undefined),-13.34%
2,COC(=O)c1ccc2c(-c3ccnc(NCCO)n3)c[nH]c2c1,-4.775%
3,CCS(=O)(=O)Nc1cnn(Cc2cccc(Cl)c2)c1,-14.58%
4,COc1ccccc1C1(NCc2c(C)nc3c(C)cccn23)CCCC1.Cl,-17.64%
5,CN(C)c1nccc(C2CN(c3ccccc3)CCO2)n1 (centres undefined),59.44%
6,Cc1noc(C)c1CNC(=O)NCCC(=O)N1CCCc2ccccc21,-5.48%
7,CC(NC(=O)NCCCn1cccn1)c1ccccn1 (centres undefined),-6.373%
8,CN1C(=O)C2(CCN(CC3CC3)CC2)c2ccccc21.O=C(O)C(F)(F)F,-19.06%
9,CCCNC(=O)CNC(=O)c1scnc1C,-19.92%
10,Cc1ccc(CN2CCC3(C2)C(=O)N(CC(N)=O)c2ccccc23)s1 (centres undefined),3.211%
11,CC(C)(C#N)C(=O)Nc1nccn1Cc1ccc(Br)cc1,15.16%
12,COc1ccccc1C1CC(=O)Nc2nc(N3CCCCC3)sc21 (centres undefined),102.8%
13,Cc1nnc(-c2cccc(C#N)c2)n1C1CCN(C(C)C)C1=O (centres undefined),5.61%
14,Cc1nn(C)c2nc(N(CCN(C)C)C3CCCC3)sc12,19.35%
15,Cc1cc2ccccc2n1CCC(=O)N1CCCC2(CC1)CNC(=O)O2 (centres undefined),-6.951%
16,CC(Cn1cccn1)NCc1csc(-c2ccc(F)cc2)n1 (centres undefined),35.16%
17,CC(=O)c1ccc(N2CCCC(CO)(Cc3ccccc3C)C2)nc1 (centres undefined),13.02%
18,CC(C)c1nn(C)c(N(C)C)c1CNC1CCCCNC1=O (centres undefined),91.87%
19,CNc1ncc2c(n1)CN(CCc1ccc(C)cc1)C2=O,8.766%
20,C/N=C1/c2cc3cc(OC)ccc3n2CCN1Cc1ccccc1.Cl,57.78%
21,O=C(c1cc(-n2cccn2)ccn1)N(CC1CCC1)CC(F)(F)F,16.8%
22,COc1ccccc1CN(CCCn1ccnc1)CC1CCOC1.O=C(O)CC(O)(CC(=O)O)C(=O)O (centres undefined),1.044%

row,SMILES,Percent Effect
1,Cn1cc(-c2nc(C(=O)N3CCCC3c3cnn(C)c3)cs2)cn1 (centres undefined),20.68%
2,O=C(CCS(=O)(=O)C1CCCC1)N1CCCC1c1ccsc1 (centres undefined),-6.93%
3,O=C(Nc1ccnn1Cc1ccc(Cl)cc1)C1CCS(=O)(=O)C1 (centres undefined),-30.31%
4,COc1ccc(-c2nc(CNCCn3cccn3)cs2)cc1,49.39%
5,Cn1ncc2c(N3CCS(=O)(=O)CC3)nc(C3CCCC3)nc21,-13.36%
6,CCc1ccc(C(COC)NC(=O)c2ccsc2)o1 (centres undefined),37.56%
7,CN1CCCc2cc(-c3cncn3CC(=O)NC(C)(C)C)ccc21.Cl,13.27%
8,Cc1c(C(=O)N2CCN(c3ccccn3)CC2)n(C)c2ccc(Cl)cc12,56.67%
9,O=C(O)C(F)(F)F.O=C1[C@H]2CN(c3ncccn3)C[C@H]2CN1CCN1CCCC1,1.191%
10,COCCN1C(=O)CC(N2CCN(c3ccc(F)cc3)CC2)C1=O (centres undefined),4.981%
11,O=C(Nc1ccc(Br)cc1F)c1cc(CN2CCOCC2)on1,74.1%
12,Cc1cc(C)n(CC(=O)N2CCCCC2CCN(C)C)c(=O)n1 (centres undefined),19.58%
13,Clc1cnc(NCc2ccccc2N2CCOCC2)nc1,11.26%
14,CC1CCN(C(=O)CN2CC(c3nc(C4CC4)no3)C2)CC1.O=C(O)C(=O)O,-25.89%
15,CCn1nccc1CN(C)C(=O)Cn1nc(C)c(C)c1C,1.975%
16,CCc1cc(NC2CCOCC2)n2nc(C)c(C)c2n1,14.02%
17,CN(Cc1ccco1)[C@@H]1CN(C(=O)C2CCOCC2)C[C@@H]2CCCO[C@@H]21.O=C(O)C(F)(F)F,-2.901%
18,CCC(=O)N1CCC(c2nc(N3CCCCC3)ncc2S(C)(=O)=O)CC1,49.28%
19,COCC(=O)NCc1ccc(-c2ncncc2C(=O)N(C)C)cc1,50.66%
20,Cc1cnn(C2CN(Cc3nc(-c4ccsc4)no3)C2)c1,18.79%
